Bioassay records: PubChem BioAssay, several laboratories
CHT allo act: allosteric activators of human choline transporter CHT | Q9GZV3 | CHT-expressing cells, membrane potential dye, choline EC20; active compounds read high; LV-AA mutant CHT in HEK293 cells | B-score at 10 µM | 0.49% of 310,000 active;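 active means initial fluorescence not abnormally high and integrated response B-score, plate-corrected, over 3 SD above library mean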
Target sequence (Q9GZV3 whole entry, looked up): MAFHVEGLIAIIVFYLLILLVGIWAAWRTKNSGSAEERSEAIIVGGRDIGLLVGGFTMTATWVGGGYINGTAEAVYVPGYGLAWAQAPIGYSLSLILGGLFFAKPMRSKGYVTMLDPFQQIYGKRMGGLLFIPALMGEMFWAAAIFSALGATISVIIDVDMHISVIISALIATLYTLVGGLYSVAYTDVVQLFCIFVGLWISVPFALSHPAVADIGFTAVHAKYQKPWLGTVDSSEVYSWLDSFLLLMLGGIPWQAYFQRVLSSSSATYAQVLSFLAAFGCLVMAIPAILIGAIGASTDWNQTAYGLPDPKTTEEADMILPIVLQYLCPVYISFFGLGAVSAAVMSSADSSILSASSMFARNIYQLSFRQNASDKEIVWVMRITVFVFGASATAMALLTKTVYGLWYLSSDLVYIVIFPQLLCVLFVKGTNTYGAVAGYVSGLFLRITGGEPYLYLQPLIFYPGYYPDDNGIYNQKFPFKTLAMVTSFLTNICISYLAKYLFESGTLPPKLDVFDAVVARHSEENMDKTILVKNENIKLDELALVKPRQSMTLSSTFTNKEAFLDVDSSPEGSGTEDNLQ
NALP1 inh: inhibitors of NALP1 inflammasome in yeast; S. cerevisiae NALP1/ASC/caspase-1 growth, X-gal OD620, 72 h; inhibition, % at 10 µM; 0.61% of 280,000 active; AID 2071; in the data active means inhibition mostly above about 24%, no sharp cut-off; inactive means mostly below about 32%
Bfl-1 A1 inh: inhibitors of the anti-apoptotic protein A1, read as caspase activation; MEF A1-2A-BIM cells, Caspase-Glo 3/7 luminescence, 3 h; percent of clofoctol response, vehicle zero; 0.066% of 330,000 active; caspase activation, % (no concentration beside the values);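 active means over half of replicate activation scores above 10%, or exactly half above 10 with the replicate mean above 10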
NLRP3 yeast inh: inhibitors of NALP3 inflammasome in yeast; Yeast reconstituted NLRP3/ASC/caspase-1, beta-gal luminescence, 24 h; inhibition, % at 10 µM; 0.39% of 330,000 active;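 active means inhibition of 50% or more; inactive means inhibition below 50%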;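 further: plate controls were induced DMSO wells for no effect and uninduced yeast grown without galactose for full effect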
Mot1-301 SUMO: inhibitors of SUMOylation pathway: yeast Mot1-301 growth rescue. S. cerevisiae Mot1-301 growth rescue, ATP luminescence, 38.5C; percent above DMSO median, 100 means doubled. growth rescue, % at 18.8 µM. 1% of 320,000 active. AID 2716;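 active means every valid replicate shows activation above 250% relative to neutral control wells; inactive means the rest, any valid replicate at or below 250%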;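 further: OY570 slx delta 5 strain wells were the positive control but not used for scaling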
CHT inh: inhibits the human high affinity choline transporter; Q9GZV3; CHT-expressing cells, membrane potential dye, choline response; active compounds read low; B-score at 10 µM; 0.86% of 310,000 active;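 active means B-score over 3 SD under the library average, and starting fluorescence ratio not unusually high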;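 further: choline stimulus applied at its EC90 after an EC20 pre-addition; B-score computed on integrated fluorescence ratio after choline addition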
Yeast Mot1 SUMO: yeast SUMO pathway inhibition in dose response. growth activity, percent, % at 42 µM. AID 493004. shares compounds with Mot1-301 SUMO. S. cerevisiae Mot1-301 galactose growth, ATP luminescence, 24 h; -100 = growth of slx-deleted rescue strain. 2,300 tested, under 10 active;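 active means Signal drops as the depositor expects, and the fitted half-maximal dose is no more than ten times the top valid tested dose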;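 further: more negative values mean stronger growth rescue toward the control strain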
The depositor's hits bear a star; i = inactive; ? = inconclusive; . = not tested or not shown; + = active, no number. The list is not random: actives were taken first. Their share in the collection is about 3%.

SMILES | CHT allo act | NALP1 inh | Bfl-1 A1 inh | NLRP3 yeast inh | Mot1-301 SUMO | CHT inh | Yeast Mot1 SUMO
CC1(C)Cc2c(c(N3CCCC3)nc3sc4c(N5CCN(CCO)CC5)ncnc4c23)CO1 | i | 4 | 0 | 9 | 707* | i | 0
Cc1ccc(C2NC(=O)c3ccccc3O2)cc1 (centres undefined) | i | . | 0 | 16 | -25 | i | .
CCOC(=O)COc1ccccc1C(=O)c1cnn(-c2ccccc2)c1 | i | -3 | -1 | 12 | -1 | i | .
COc1ccc(S(=O)(=O)/N=C2/NC(=O)/C(=C\c3cc(OC)c(OC)cc3[N+](=O)[O-])S2)cc1 | i | 11 | 1 | 5 | -3 | i | .
COc1ccc(NC(=O)CN2CCN(S(=O)(=O)N3CCCCCC3)CC2)cc1 | i | 10 | 0 | 20 | 209 | i | .
COc1ccc(C2=Nn3c(nnc3-c3ccco3)SC2)cc1 | i | 24 | 0 | 5 | 533* | i | -1
COc1ccc2[nH]c(=O)c(CN(C(=O)c3ccccn3)c3ccccc3)cc2c1 | i | 1 | 0 | 7 | + | i | 1
Cc1n[nH]c(=O)c2c(NC(=O)CSc3nncs3)oc(C)c12 | i | . | 1 | 8 | 13 | i | .
CCN(CC)S(=O)(=O)c1ccc(N2CCCC2)c(C(=O)OCC(=O)N2CCCC2)c1 | i | -6 | 1 | 6 | 4 | i | .
O=c1cc(C(F)(F)F)c2sc(N3CCCCC3)nc2[nH]1 | i | 19 | -1 | -12 | 429* | i | 0
Cc1cnc(C(=O)OC(C(=O)c2c[nH]c3ccccc23)c2ccccc2)cn1 (centres undefined) | i | . | ? | 17 | 533* | i | 0
CSc1cccc(N2C(=O)C3CCCN3C2=S)c1 (centres undefined) | i | 4 | 0 | -3 | 802* | i | 1
CC(C)(c1ccccc1)c1ccc(OCCN2CCOCC2)cc1 | i | 28 | 1 | 11 | 444* | i | 0
Cc1cccc(N2C(=O)CC(Cn3nc(C)cc3C)C2=O)c1 (centres undefined) | i | . | -1 | 9 | -4 | i | .
O=C(CCSc1nnc(-c2ccncc2)o1)Nc1ccc(Cl)cc1 | i | 16 | 0 | 0 | 450* | i | -1
CC(=O)N1N=C(N)SC12CCCC2 | i | 8 | -1 | 10 | + | i | 0
COC(=O)CN1C(=O)c2cccc3cccc1c23 | i | 9 | 0 | 18 | 798* | i | -1
COc1ccc2nc(C)cc(SCC(=O)O)c2c1 | i | 13 | 1 | -1 | -17 | i | .
O=C(/C=C/NCc1cccnc1)c1ccc(-c2ccccc2)cc1 | i | 7 | 0 | 28 | i | i | .
CCCc1nc(Cl)c(C#N)c2c1CCCC2 | i | 27 | 1 | -2 | 14 | i | .
CC(=O)c1cccc(NC(=O)CNC(=O)c2sc3ccccc3c2Cl)c1 | i | . | 0 | 2 | 664* | i | 1
CC(=O)Nc1nc2ccc(S(=O)(=O)N3CCCCC3)cc2s1 | i | 7 | -1 | -12 | 28 | i | .
COc1ccc(C2CC3(CC(C)(C)NC(=S)N3)Oc3cc(O)cc(C)c32)cc1 (centres undefined) | i | 2 | 0 | 7 | 978* | i | 0
COCCNC(=O)C(c1ccc(O)cc1)N(Cc1ccccc1)C(=O)CCC(=O)Nc1nccs1 (centres undefined) | i | 9 | 1 | 16 | 14 | i | .
Cc1ccccc1NC(=O)CSc1nnc(C2CC2)n1CC1CCCO1 (centres undefined) | i | 14 | -1 | -4 | -11 | i | .
Cc1ccc(NS(=O)(=O)c2csc(C(N)=O)c2)cc1C | i | -3 | 0 | 16 | 369* | i | -1
CCOC(=O)N1CCN(C(=O)CNC(=O)c2nn(-c3ccc(OC)c(OC)c3)c(=O)c3ccccc23)CC1 | i | -13 | 0 | -7 | 497* | i | 1
